This is a sample that favours compounds with a hit; in the whole collection about 7.4% have one here.
Rab9 promoter act = activators of Rab9 promoter. Huh7 Rab9 promoter-luciferase reporter, luminescence, 24 h. Potency, µM (top dose mostly 9.22 µM), without a hit: at the top dose activation, negative = inhibition, most hits filed as activators. 320,000 tested, 2.8% active; note: % of control where 0% means no effect; nearly all actives have a fitted effect of over 60% in size
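Quantitative HTS format; Huh7 Rab9-luciferase reporter cells (1500/well) receive compound 2 h post-plating, incubate 24 h at 37 °C, then get luciferase reagent for 10 min before luminescence reading.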
NPC1 prom act = NPC1 promoter activation | Potency, µM (highest dose often 9.22 µM), inactives show at the highest dose activation, actives largely listed as activators | Huh7 NPC1 promoter luciferase reporter, 24 h | 320,000 tested, 2.4% active; note: % of control where 0% means no effect; nearly all actives have a fitted effect of over 60% in size
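Compounds in DMSO were transferred onto Huh7 NPC1-luciferase reporter cells pre-incubated 2 h; after 24 h at 37 °C, Amplite reagent was dispensed and luminescence recorded 10 min later.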
FLuc counter = firefly luciferase modulation, counter-screen for miR-21 project; P08659; purified FLuc, Km substrates, luminescence inhibition; Potency, µM (doses to about 57.5 µM), inactives show top-dose activity change, negative = inhibition, actives largely listed as inhibitors; 360,000 tested, 6.9% active; AID 588342;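 note: plate controls were vehicle for no effect and reference inhibitor for full effect; nearly all actives have a fitted effect of over 55% in size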
Target sequence (P08659 whole entry, looked up): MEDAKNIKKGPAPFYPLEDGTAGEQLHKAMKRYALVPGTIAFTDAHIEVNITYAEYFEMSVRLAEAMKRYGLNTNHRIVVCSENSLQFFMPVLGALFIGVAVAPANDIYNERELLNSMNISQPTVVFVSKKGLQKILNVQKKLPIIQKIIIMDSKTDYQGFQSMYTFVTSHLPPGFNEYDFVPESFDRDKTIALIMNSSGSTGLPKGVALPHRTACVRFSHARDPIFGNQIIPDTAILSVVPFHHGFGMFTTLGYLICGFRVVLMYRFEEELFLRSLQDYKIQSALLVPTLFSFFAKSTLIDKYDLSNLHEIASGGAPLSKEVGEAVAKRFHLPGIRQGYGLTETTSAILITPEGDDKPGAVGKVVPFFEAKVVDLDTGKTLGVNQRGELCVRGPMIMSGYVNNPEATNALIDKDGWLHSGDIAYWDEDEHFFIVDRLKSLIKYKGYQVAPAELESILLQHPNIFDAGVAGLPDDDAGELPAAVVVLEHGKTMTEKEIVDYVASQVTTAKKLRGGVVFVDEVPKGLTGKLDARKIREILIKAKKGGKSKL
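Purified P. pyralis luciferase, 10 nM final, with Km-level 10 uM D-luciferin and 10 uM ATP in 50 mM Tris acetate pH 7.5, 10 mM Mg acetate, 0.01% Tween-20, 0.05% BSA; 6-point qHTS titration about 60 µM downward; luminescence read.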
KinaseGlo FLuc = Kinase-Glo luciferase inhibition (counter-screen); Kinase-Glo luciferase, ATP luminescence, 8 min; Potency, µM (highest dose often 38.3 µM), for the others: top-dose activity change, negative = inhibition, actives largely listed as inhibitors; Q27757; AID 1379; 200,000 tested, 0.28% active; note: % is set by controls: 0 for no effect and ±100 for the full control effect; nearly all actives have a fitted effect of over 60% in size
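Compound is pinned into ATP-containing buffer (10 uM ATP, imidazole pH 7.2, 7 mM MgCl2). Kinase-Glo luciferase reagent is then added. Light output is recorded following an 8-min room-temperature incubation.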
ELG1 genotoxic = inducers of genotoxicity in HEK293T ELG1-luciferase cells. HEK293T ELG1-luciferase reporter, luminescence, 16 h. AID 504466. 330,000 tested, 1.3% active. Potency, µM (doses to about 46 µM), without a hit: at the top dose activity change, positive = activation, most hits filed as activators; note: % of control where 0% means no effect; nearly all actives have a fitted effect of over 60% in size
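HEK293T cells expressing luciferase-tagged ELG1 were treated with compound or DMSO for 16 hr at 37°C. Luciferase activity was then read after 30 min with ONE-Glo at room temperature; rising signal flags genetic stress.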
SMN2 splice up = increases expression of the SMN2 splice variant; 210,000 tested, 2.8% active; HEK293 SMN2-luciferase splicing reporter, luminescence, 30-36 h; AID 1458; Potency, µM (highest dose often 46.1 µM), for inactives: at the top dose activity change, positive = activation, hits mostly activators; note: % of control where 0% means no effect; nearly all actives have a fitted effect of over 55% in size
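HEK293 cells carry an SMN2 minigene-luciferase reporter in which exon 7 inclusion puts luciferase in frame. Cells were seeded at 2000 cells/well, attached for 10-12 hours, then exposed to compounds for 30-36 hours at 37C before ONE-Glo luminescence.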
Active calls of the source: *; [ ] = dose if it differs, or a comment. Calls come from the whole dose curve; as a rule, active = well fitted curve in the direction sought with a large enough effect; inconclusive = small, poorly fitted or top-dose-only effect, or another doubt; inactive = no such curve, though single readings can be large; an effect the other way counts as inactive or inconclusive. Potency is the fitted concentration of half-maximal effect.

For Cc1cc(C)c2nc(-c3ccccn3)cc(C(=O)NCc3cc(C)n(C)n3)c2c1 the results were Rab9 promoter act -4.0%, NPC1 prom act -1.4%, FLuc counter -6.6%, KinaseGlo FLuc -1.7%, ELG1 genotoxic inconclusive and SMN2 splice up 13.3%.
Screening COc1ccc(OCc2cc(C(=O)NC(C)c3csc(C)n3)no2)c(Cl)c1 (configuration not stated) returned Rab9 promoter act 4.47µM*, NPC1 prom act inconclusive, FLuc counter 13.5µM* and ELG1 genotoxic 7.2%[9.26 µM].
`O=C(Nc1cccnc1)c1cc(-c2cc(Cl)ccc2O)n[nH]1` gave Rab9 promoter act inconclusive, NPC1 prom act 2.82µM*, FLuc counter 2.39µM* and ELG1 genotoxic 16.5%.
COc1cc(Cl)ccc1OCc1cc(C(=O)N2CCCC(OC)C2)no1 (configuration not stated) was read as Rab9 promoter act 1.78µM*, NPC1 prom act 2µM*, FLuc counter 5.36µM* and ELG1 genotoxic 5.8µM*.
Screening O=C1C=C(O)c2c(O)cccc2C1=O returned Rab9 promoter act 17.6%, NPC1 prom act 6.1%, FLuc counter -11.1% and ELG1 genotoxic -0.9%.
O=Cc1ccccc1OCCCOc1cccc2cccnc12 was read as Rab9 promoter act 23.4%, NPC1 prom act 21.7%, FLuc counter 13.5µM* and ELG1 genotoxic 5.8%.
CC(=O)Nc1ccc(S(=O)(=O)Nc2cc(C)cn(Cc3ccccc3)c2=O)cc1 was read as Rab9 promoter act 2.7%, NPC1 prom act -0.9%, FLuc counter 4.1% and ELG1 genotoxic -9.8%.
Screening C=C1C(c2ccc(C)cc2)=CCc2cc(C)cc(C)c21 returned SMN2 splice up 14.1µM*.
For C/C(C/C(C)=C1/SC(=S)NC1=O)=C1\SC(=S)NC1=O the results were Rab9 promoter act -0.2%, NPC1 prom act -4.3%, FLuc counter 26.9µM*, KinaseGlo FLuc -2.5%, ELG1 genotoxic 0.3% and SMN2 splice up 0.9%.
Screening CCCn1nnnc1SCC(=O)c1ccc2c(c1)OCCO2 returned Rab9 promoter act inconclusive, NPC1 prom act inconclusive, FLuc counter 12µM*, KinaseGlo FLuc -2.3%, ELG1 genotoxic inconclusive and SMN2 splice up 2.9%.
Cn1c(=O)c2c(nc(Oc3ccccc3Cl)n2Cc2ccc(C#N)cc2)n(C)c1=O was read as FLuc counter -5.6% and SMN2 splice up -7.2%.
Screening C[C@H]1C(O)[C@@]23CCC4C5(C=[N+](CCO)C[C@]4(C)CCC5)C2C[C@@H]1C3 (some centres not stated) returned KinaseGlo FLuc -0.1% and SMN2 splice up 4.4%.
For CCn1c(=O)n(CC)c2cc(N3CCCC3)c(NC(=O)Nc3cc(C)cc(C)c3)cc21 the results were FLuc counter -2.2%.
`O=C(Nc1c(F)cccc1F)c1ccc2c(c1)CCN2S(=O)(=O)c1ccccc1` gave Rab9 promoter act -4.3%, NPC1 prom act 2.0%, FLuc counter 3.7% and ELG1 genotoxic -0.5%.
`COC(=O)c1ccc(-c2noc(CN(C)CC3CCCCO3)n2)cc1` (configuration not stated) gave Rab9 promoter act 29.1%, NPC1 prom act 7.4%, FLuc counter -3.7%, KinaseGlo FLuc 1.6%, ELG1 genotoxic 5.4% and SMN2 splice up 10µM*.
`CC(C)(C)c1cc(C(=O)N/N=C/c2cc3c(cc2Br)OCO3)n[nH]1` gave Rab9 promoter act -2.1%, NPC1 prom act -11.3%, FLuc counter -6.5% and ELG1 genotoxic 1.1%.
Screening Cc1ccc(C(=O)NCc2cccnc2)cc1S(=O)(=O)Nc1ccccc1 returned Rab9 promoter act -10.3%, NPC1 prom act -1.8%, FLuc counter -1.7%, KinaseGlo FLuc -0.8%, ELG1 genotoxic -4.1% and SMN2 splice up -4.5%.
`O=[N+]([O-])c1ccc(O)c(/C=N/Nc2ccccn2)c1` gave Rab9 promoter act -25.3%, NPC1 prom act -14.7%, FLuc counter 4.5%, KinaseGlo FLuc -0.9%, ELG1 genotoxic 14.4% and SMN2 splice up -85.7%.
Screening CC(=O)OC[C@H]1O[C@@H](n2ncc(=O)[nH]c2=O)[C@H](OC(C)=O)[C@@H]1OC(C)=O returned Rab9 promoter act 1.4%, NPC1 prom act -4.9%, FLuc counter -2.0%, KinaseGlo FLuc -0.9%, ELG1 genotoxic -12.7% and SMN2 splice up 10µM*.
`CCCCCN(C(=O)NC(=O)Nc1nncs1)S(C)(=O)=O` gave Rab9 promoter act -6.4%, NPC1 prom act -0.7%, FLuc counter -0.8%, KinaseGlo FLuc -4.2%, ELG1 genotoxic -5.7% and SMN2 splice up 7.3%.
`CC(=C\c1ccccc1)/C=C1/SC(=S)N(CCCC(=O)O)C1=O` gave Rab9 promoter act -20.3%, NPC1 prom act -15.2%, FLuc counter 26.9µM* and ELG1 genotoxic -0.8%.
COC(=O)C1CCN(C(=O)COC(=O)CCc2nc3ccccc3c(=O)[nH]2)CC1 was read as Rab9 promoter act 1.5%, NPC1 prom act -6.4%, FLuc counter 4.6%, KinaseGlo FLuc -1.2%, ELG1 genotoxic 0.5% and SMN2 splice up 3.6%.
Cc1ccc2nc(NC(=O)C3CCN(S(=O)(=O)c4cc([N+](=O)[O-])ccc4Cl)CC3)sc2c1 was read as Rab9 promoter act -25.7%, NPC1 prom act -13.2%, FLuc counter inconclusive, KinaseGlo FLuc -1.2%, ELG1 genotoxic -0.2% and SMN2 splice up -24.9%.
Screening COc1cccc(NC(=O)CSc2ccccn2)c1 returned Rab9 promoter act inconclusive, NPC1 prom act inconclusive, FLuc counter 15.1µM*, KinaseGlo FLuc 11.5%, ELG1 genotoxic inconclusive and SMN2 splice up inconclusive.
Cc1ccc(NC(=O)Nc2cnc3ccccc3c2)cc1 was read as Rab9 promoter act 1.26µM*, NPC1 prom act 2.24µM*, FLuc counter inconclusive, KinaseGlo FLuc 0.2%, ELG1 genotoxic inconclusive and SMN2 splice up 12.6µM*.
COc1cc(NC(=O)c2cc3c(=O)n(Cc4ccco4)ccc3nc2C)cc(OC)c1OC was read as FLuc counter -0.1%.
COc1ccc(-c2cn(Cc3ccc4ccccc4c3)nn2)cc1 was read as Rab9 promoter act 11.7%, NPC1 prom act 22.9%, FLuc counter -4.3% and ELG1 genotoxic 7.8%.
CNc1sc(C(=O)c2ccccc2F)c(N)c1-c1nc2ccccc2s1 was read as Rab9 promoter act 4.47µM*, NPC1 prom act 3.98µM*, FLuc counter 8.49µM*, KinaseGlo FLuc -3.2%, ELG1 genotoxic inconclusive and SMN2 splice up inconclusive.

High-throughput results: PubChem BioAssay, National Center for Advancing Translational Sciences (NCATS)
